Bioassay records (PubChem BioAssay)
SRC1 TRFRET art = TR-FRET artefact, counter-screen to PPARgamma/SRC-1 agonist assay | TR-FRET detection artefact counter-screen, emission ratio; active compounds read high | TR-FRET ratio at 8 µM | actives 0.34% (n = 99,000); in the data active = TR-FRET ratio above about 2300
SRC3 TRFRET art = counter-screen for PPARgamma SRC-3 recruitment agonists: TR-FRET artefact; PPARgamma/SRC-3 format; active compounds read high; TR-FRET ratio at 8 µM; actives 0.39% (n = 99,000)
PPARg SRC-2 ag = agonists of SRC-2 recruitment by human PPARgamma. PPARgamma LBD-SRC-2 recruitment, biochemical. activation, % at 8 µM. actives 0.34% (n = 200,000). AID 1032; in the data active = activation above about 22%;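 note: 0% = vehicle and 100% = reference agonist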
Target sequence (P37231 whole entry, looked up, the tested form may be a part): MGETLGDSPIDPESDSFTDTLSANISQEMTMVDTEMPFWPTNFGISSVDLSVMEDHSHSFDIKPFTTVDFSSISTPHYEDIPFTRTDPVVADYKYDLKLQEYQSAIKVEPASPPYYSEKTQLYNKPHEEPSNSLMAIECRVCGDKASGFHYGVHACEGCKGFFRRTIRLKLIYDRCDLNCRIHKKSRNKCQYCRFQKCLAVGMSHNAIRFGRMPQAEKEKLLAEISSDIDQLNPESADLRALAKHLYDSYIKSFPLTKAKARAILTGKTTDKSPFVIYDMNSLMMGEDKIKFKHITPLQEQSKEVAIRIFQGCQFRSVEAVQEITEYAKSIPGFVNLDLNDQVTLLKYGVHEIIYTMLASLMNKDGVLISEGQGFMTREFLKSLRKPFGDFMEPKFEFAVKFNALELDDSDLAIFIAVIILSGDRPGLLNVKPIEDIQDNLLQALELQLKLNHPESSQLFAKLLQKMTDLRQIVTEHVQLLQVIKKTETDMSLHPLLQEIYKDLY
PPARg SRC3 recr = agonists of human PPARgamma SRC-3 coactivator recruitment; P37231; biochemical PPARgamma/SRC-3 coactivator recruitment assay; activation, % at 8 µM; actives 0.26% (n = 200,000); AID 731; in the data active = activation above about 23%;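 note: 0% = DMSO and 100% = reference agonist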
TR-FRET SRC-2 ct = flags TR-FRET format artefacts in PPARgamma SRC-2 recruitment agonist screen; TR-FRET artefact counter-screen; active compounds read high; actives 0.4% (n = 200,000); TR-FRET ratio at 8 µM
PPARg SRC1 recr = promotes SRC-1 coactivator recruitment by human PPARgamma; actives 0.41% (n = 200,000); activation, % at 8 µM; PPARgamma-SRC-1 coactivator recruitment biochemical assay; AID 631; in the data active = activation above about 19%;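 note: 0% = DMSO and 100% = reference agonist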
* = called active by the depositor. In the library only some 0.9% were active in any assay of this set; here they are far more common. Cut-off read from the data, not from the text of the source, unless noted: active = TR-FRET ratio above about 2000; inactive = the rest.

What do the screens show for `COc1ccc(/C=C2/C(=O)N(c3nc4ccccc4s3)N=C2CSc2ccc(Cl)cc2)cc1`?
SRC1 TRFRET art: 2577*; SRC3 TRFRET art: 2197*; PPARg SRC-2 ag: 0; PPARg SRC3 recr: 5; TR-FRET SRC-2 ct: 1737; PPARg SRC1 recr: 5

Results for CN1CCN(c2ccc(Cl)cc2NC(=O)CCN2C(=O)c3ccccc3C2=O)CC1 ?
SRC1 TRFRET art: 1880; SRC3 TRFRET art: 1726; PPARg SRC-2 ag: 7; PPARg SRC3 recr: 4; TR-FRET SRC-2 ct: 1493; PPARg SRC1 recr: 7

What do the screens show for `NC(=O)CSc1nc2scc(-c3ccco3)c2c(=O)n1-c1ccccc1`?
PPARg SRC-2 ag: 15; PPARg SRC3 recr: 5; TR-FRET SRC-2 ct: 1825; PPARg SRC1 recr: 15

How did Nc1ccc(Sc2cnn(-c3ccccc3)c(=O)c2Cl)cc1 do in these assays?
PPARg SRC-2 ag: 6; PPARg SRC3 recr: -2; TR-FRET SRC-2 ct: 1527; PPARg SRC1 recr: 8

How did CCOC(=O)c1c(-c2ccccc2)csc1NC(=O)c1cc(S(=O)(=O)N2CCOCC2)ccc1C do in these assays?
SRC1 TRFRET art: 1833; SRC3 TRFRET art: 2203*; PPARg SRC-2 ag: 6; PPARg SRC3 recr: 4; TR-FRET SRC-2 ct: 1857; PPARg SRC1 recr: 5

How did c1ccc(-c2noc(CC3CCCCC3)n2)nc1 do in these assays?
SRC1 TRFRET art: 1705; SRC3 TRFRET art: 1372; PPARg SRC-2 ag: -4; PPARg SRC3 recr: -2; TR-FRET SRC-2 ct: 1650; PPARg SRC1 recr: 4

Results for Cn1c(=O)c2[nH]c(-c3ccccc3Cl)c(O)c2n(C)c1=O ?
SRC1 TRFRET art: 1667; SRC3 TRFRET art: 1751; PPARg SRC-2 ag: 1; PPARg SRC3 recr: 2; TR-FRET SRC-2 ct: 1382; PPARg SRC1 recr: -6

What do the screens show for `C/C(=N\N=C1\NC(=O)CC(C(=O)O)S1)c1ccc(F)cc1` (configuration not stated)?
SRC1 TRFRET art: 2658*; SRC3 TRFRET art: 1450; PPARg SRC-2 ag: -6; PPARg SRC3 recr: 2; TR-FRET SRC-2 ct: 1531; PPARg SRC1 recr: 16

Results for COc1ccc(NC2=NC(=S)N(c3ccccc3C)C23CCCCC3)cc1 ?
PPARg SRC-2 ag: 2; PPARg SRC3 recr: 6; TR-FRET SRC-2 ct: 1465; PPARg SRC1 recr: 1

Results for CN1/C(=C\C(=S)NC(=O)c2ccccc2Cl)C(C)(C)c2ccccc21 ?
SRC1 TRFRET art: 1647; SRC3 TRFRET art: 1615; PPARg SRC-2 ag: -2; PPARg SRC3 recr: 0; TR-FRET SRC-2 ct: 1473; PPARg SRC1 recr: -4

Results for CC(C)(C)c1cc[n+](/C(C(=S)Nc2ccccc2F)=C(/[O-])c2ccc3c(c2)OCCO3)cc1 ?
SRC1 TRFRET art: 1902; SRC3 TRFRET art: 1459; PPARg SRC-2 ag: 6; PPARg SRC3 recr: 3; TR-FRET SRC-2 ct: 1596; PPARg SRC1 recr: 7

How did O=C(CSc1ncnc2c1oc1ccccc12)N1CCN(c2ccccc2)CC1 do in these assays?
PPARg SRC-2 ag: 15; PPARg SRC3 recr: 25; TR-FRET SRC-2 ct: 1527; PPARg SRC1 recr: 87*

Results for Cc1cc(Cl)ccc1Oc1ncnc2oc(-c3ccccc3)cc12 ?
PPARg SRC-2 ag: 10; PPARg SRC3 recr: 62*; TR-FRET SRC-2 ct: 1479; PPARg SRC1 recr: 5

Results for N#CCCn1cc(/C=N/NC(N)=S)c(-c2ccccc2)n1 ?
SRC1 TRFRET art: 1983; SRC3 TRFRET art: 1546; PPARg SRC-2 ag: 3; PPARg SRC3 recr: -1; TR-FRET SRC-2 ct: 1562; PPARg SRC1 recr: 10

How did CCOC(=O)c1c(NC(=O)CSc2nnc(-c3ccc(C)cc3)o2)sc(C(C)=O)c1C do in these assays?
PPARg SRC-2 ag: -4; PPARg SRC3 recr: 3; TR-FRET SRC-2 ct: 1483; PPARg SRC1 recr: 9

What do the screens show for `COCCCNCCCCSc1ccc(Cl)cc1`?
SRC1 TRFRET art: 1464; SRC3 TRFRET art: 1784; PPARg SRC-2 ag: -10; PPARg SRC3 recr: -3; TR-FRET SRC-2 ct: 1550; PPARg SRC1 recr: -3

Results for CCOC(=O)C1=C(C)NC(SCC(=O)O)=NC1c1ccccc1 (configuration not stated) ?
SRC1 TRFRET art: 1965; SRC3 TRFRET art: 1400; PPARg SRC-2 ag: 40*; PPARg SRC3 recr: -1; TR-FRET SRC-2 ct: 2481*; PPARg SRC1 recr: 13

What do the screens show for `O=C(c1ccccc1)c1cnc(-c2ccc(Cl)cc2)s1`?
PPARg SRC-2 ag: -6; PPARg SRC3 recr: -1; TR-FRET SRC-2 ct: 1816; PPARg SRC1 recr: 29*

What do the screens show for `Clc1ccc(-c2cn3cc(Br)ccc3n2)cc1Cl`?
SRC1 TRFRET art: 2103; SRC3 TRFRET art: 1909; PPARg SRC-2 ag: 17; PPARg SRC3 recr: 8; TR-FRET SRC-2 ct: 2032*; PPARg SRC1 recr: 7

How did COc1ccc(-c2csc(N(CCc3ccc(OC)c(OC)c3)C(=O)COc3ccccc3)n2)cc1 do in these assays?
PPARg SRC-2 ag: 3; PPARg SRC3 recr: 11; TR-FRET SRC-2 ct: 2007*; PPARg SRC1 recr: 15

Results for O=C(CSc1c2c(nc3ccc(Cl)cc13)CCCC2)NCCCN1CCOCC1 ?
SRC1 TRFRET art: 2131; SRC3 TRFRET art: 2256*; PPARg SRC-2 ag: 20; PPARg SRC3 recr: 14; TR-FRET SRC-2 ct: 1820; PPARg SRC1 recr: 19

How did CSC(=S)N/N=C/c1ccccc1 do in these assays?
SRC1 TRFRET art: 1681; SRC3 TRFRET art: 1209; PPARg SRC-2 ag: 2; PPARg SRC3 recr: 2; TR-FRET SRC-2 ct: 1517; PPARg SRC1 recr: -3

Results for N#Cc1cc2c(nc1SCc1ccccc1)CCCC2 ?
SRC1 TRFRET art: 2031; SRC3 TRFRET art: 1643; PPARg SRC-2 ag: 2; PPARg SRC3 recr: 1; TR-FRET SRC-2 ct: 1574; PPARg SRC1 recr: 7

Results for Cc1c(C(=O)Nc2nccs2)sc2nc(-c3cccs3)cc(C(F)(F)F)c12 ?
PPARg SRC-2 ag: 15; PPARg SRC3 recr: 7; TR-FRET SRC-2 ct: 2020*; PPARg SRC1 recr: 5

What do the screens show for `COc1ccc(C2=NN(C(=O)CSc3nc4ccccc4s3)C(c3ccc(F)cc3)C2)cc1` (configuration not stated)?
SRC1 TRFRET art: 1833; SRC3 TRFRET art: 1435; PPARg SRC-2 ag: 8; PPARg SRC3 recr: -4; TR-FRET SRC-2 ct: 1326; PPARg SRC1 recr: -8

Results for Cc1cc(/C=C2/NC(=O)N(Cc3ccccc3F)C2=O)c(C)n1C ?
SRC1 TRFRET art: 1719; SRC3 TRFRET art: 1554; PPARg SRC-2 ag: 23*; PPARg SRC3 recr: 8; TR-FRET SRC-2 ct: 1764; PPARg SRC1 recr: 1

What do the screens show for `COc1ccccc1NC(=O)CSc1nc2nc(C)cc(C)c2c(=O)[nH]1`?
PPARg SRC-2 ag: 22*; PPARg SRC3 recr: 0; TR-FRET SRC-2 ct: 1689; PPARg SRC1 recr: 9
